{"source": "ChEMBL document CHEMBL1201862", "about": "“PubChem BioAssay data set” (2004)", "note": "Hit rate of the full screen: of about 400,000 compounds, about 2,100 (0.53%) were called active. Not shown: some 14% with an inconclusive outcome. This is one part of a sample in which actives are shown more often than they occur. No rule for the calls is given here.", "data": [{"biological_target": "Ataxin-2 (Homo sapiens) (UniProt Q99700)", "sequence (Q99700 whole entry)": "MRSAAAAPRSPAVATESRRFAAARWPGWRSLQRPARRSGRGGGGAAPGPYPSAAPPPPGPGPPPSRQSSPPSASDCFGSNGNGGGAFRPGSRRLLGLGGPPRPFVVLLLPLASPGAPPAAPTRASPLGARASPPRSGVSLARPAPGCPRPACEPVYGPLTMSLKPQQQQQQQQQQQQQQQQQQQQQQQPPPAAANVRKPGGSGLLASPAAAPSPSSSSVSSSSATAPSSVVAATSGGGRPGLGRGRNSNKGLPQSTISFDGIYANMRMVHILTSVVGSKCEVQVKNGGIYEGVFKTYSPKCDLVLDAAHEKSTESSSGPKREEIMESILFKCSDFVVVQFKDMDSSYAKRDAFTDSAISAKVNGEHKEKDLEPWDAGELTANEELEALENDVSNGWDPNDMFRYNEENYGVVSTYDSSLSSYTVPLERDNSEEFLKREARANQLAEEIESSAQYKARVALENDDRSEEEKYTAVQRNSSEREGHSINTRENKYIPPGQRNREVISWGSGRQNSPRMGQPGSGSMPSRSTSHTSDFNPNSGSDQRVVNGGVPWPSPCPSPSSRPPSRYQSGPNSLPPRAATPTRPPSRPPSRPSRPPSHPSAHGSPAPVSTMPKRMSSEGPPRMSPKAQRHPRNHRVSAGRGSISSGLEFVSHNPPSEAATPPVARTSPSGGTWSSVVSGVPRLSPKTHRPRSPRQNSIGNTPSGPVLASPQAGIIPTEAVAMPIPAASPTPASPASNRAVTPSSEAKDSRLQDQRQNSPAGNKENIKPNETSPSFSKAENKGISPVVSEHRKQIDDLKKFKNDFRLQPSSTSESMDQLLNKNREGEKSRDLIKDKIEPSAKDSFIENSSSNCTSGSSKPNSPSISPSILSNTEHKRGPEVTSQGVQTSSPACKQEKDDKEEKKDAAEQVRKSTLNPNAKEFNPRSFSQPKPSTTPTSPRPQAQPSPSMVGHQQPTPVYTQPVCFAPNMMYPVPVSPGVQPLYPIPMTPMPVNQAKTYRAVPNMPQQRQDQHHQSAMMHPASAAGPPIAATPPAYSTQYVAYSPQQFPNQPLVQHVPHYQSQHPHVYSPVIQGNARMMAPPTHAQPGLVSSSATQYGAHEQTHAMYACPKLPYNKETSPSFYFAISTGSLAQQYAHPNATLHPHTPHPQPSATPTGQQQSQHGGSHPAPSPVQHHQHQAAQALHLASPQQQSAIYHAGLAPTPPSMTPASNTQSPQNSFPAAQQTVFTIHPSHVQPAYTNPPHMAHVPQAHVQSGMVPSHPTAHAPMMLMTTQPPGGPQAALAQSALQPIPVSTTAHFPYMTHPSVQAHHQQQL", "assay": "qHTS for Inhibitors of ATXN expression.", "assay_type": "functional", "values": [{"molecule": "CCSc1nnc(-c2sc3nnc(-c4ccccc4)c(-c4ccccc4)c3c2N)o1", "Potency": "inactive"}, {"molecule": "O=C(O)c1cc2c(ncc3c(=O)n(-c4ccccc4)[nH]c32)s1", "Potency": "inactive"}, {"molecule": "C/C(=N\\Nc1nc2ccccc2[nH]1)c1cc2ccccc2o1", "Potency": "inactive"}, {"molecule": "C=CCNC(=O)/C(C#N)=C/c1c(N2CCN(c3ccccc3)CC2)nc2c(C)cccn2c1=O", "Potency": "inactive"}, {"molecule": "Cn1ncc(C#N)c1/N=C/N(Cc1ccccc1)Cc1ccccc1", "Potency": "inactive"}, {"molecule": "O=C1OCCN1C(=O)[C@H]1[C@H](c2ccc(Cl)cc2)C(c2ccccc2)=NN1c1ccccc1", "Potency": "inactive"}, {"molecule": "CCC1CCCCN1c1nc2c(C=O)c(C)nn2c2ccccc12", "note": "(stereo unspecified)", "Potency": "inactive"}, {"molecule": "CN(C)Cc1c(O)ccc2cc(-c3nc4ccccc4n3C)c(=O)oc12", "Potency": "inactive"}, {"molecule": "CCc1cc(=O)oc2cc(C)cc(O)c12", "Potency": "inactive"}, {"molecule": "N=c1oc2c3c4c(cc2cc1C(=O)Nc1ccccc1)CCCN4CCC3", "Potency": "inactive"}, {"molecule": "COc1ccc(OC)c(Nc2nc(-c3ccncc3)nc3ccccc23)c1", "Potency": "inactive"}, {"molecule": "CCN1CCc2c(sc(NC(=O)Nc3ccc(Cl)c(Cl)c3)c2C(N)=O)C1", "Potency": "inactive"}, {"molecule": "N#Cc1cccc(CN2CCCN(Cc3ccc(F)cc3)S2(=O)=O)c1", "Potency": "inactive"}, {"molecule": "CCN(C(=O)c1ccco1)c1nc(-c2ccc(OC)cc2)cs1", "Potency": "inactive"}, {"molecule": "C[C@H](CO)N1C[C@H](C)[C@@H](CN(C)C(=O)Nc2ccc(C(F)(F)F)cc2)Oc2c(NC(=O)Nc3ccccc3)cccc2C1=O", "Potency": "25.1 µM (active)"}, {"molecule": "CCOC(=O)c1ccc(N2C(=O)C=CC2=O)cc1", "Potency": "39.8 µM (active)"}, {"molecule": "Cc1ccc2nc3c(cc(C(=O)NCCc4ccccc4)c(=N)n3CCCN3CCOCC3)c(=O)n2c1", "Potency": "inactive"}, {"molecule": "CCCCCCNC(=O)O[C@H]1CN(C(=O)OC(C)C)N(C(=O)OC(C)C)[C@@H]2CN(S(=O)(=O)c3ccc(C)cc3)C[C@]12O", "Potency": "22.4 µM (active)"}, {"molecule": "O=C(CN1C(=O)NC2(CCCCC2)C1=O)Oc1ccc2c(C(F)(F)F)cc(=O)oc2c1", "Potency": "inactive"}, {"molecule": "O=Cc1cn(-c2ccccc2)nc1-c1cc2cc(O)ccc2oc1=O", "Potency": "inactive"}, {"molecule": "CCOc1ccccc1C1C(C(=O)OC)=CN(C)C=C1C(=O)OC", "Potency": "inactive"}, {"molecule": "Cc1occc1C(=O)NNC(=O)Nc1ccc(Cl)c(Cl)c1", "Potency": "inactive"}, {"molecule": "Cc1ccc2nc3c(cc(C(=O)NCCc4ccccc4)c(=N)n3CC3CCCO3)c(=O)n2c1", "note": "(stereo unspecified)", "Potency": "inactive"}, {"molecule": "C=CCNC(=S)Nc1cccc(NC(=S)NCC=C)c1", "Potency": "inactive"}, {"molecule": "CC(=O)Nc1ccc(NC(=O)CC2CCCC2)cc1", "Potency": "inactive"}, {"molecule": "O=C(Nc1cccc(OC(F)(F)F)c1)C1Cc2c(-c3ccc4c(c3)OCO4)ccnc2O1", "note": "(stereo unspecified)", "Potency": "39.8 µM (active)"}, {"molecule": "NC(=O)c1nsc(C(=O)N(c2cccc(O)c2)C(C(=O)NC2CCCC2)c2ccc(Cl)cc2)c1N", "note": "(stereo unspecified)", "Potency": "inactive"}, {"molecule": "O=C(Nc1ccc(F)cc1)c1cccc2ccccc12", "Potency": "inactive"}, {"molecule": "CCCCOCCCNC(=O)C[C@@H]1C[C@@]2(C(=O)OC)CCCCC=C2N(CCC2=CCCCC2)C1=O", "Potency": "35.5 µM (active)"}, {"molecule": "COc1cccc2c3c(c(C)nc12)CCN3c1ccccc1", "Potency": "inactive"}, {"molecule": "CCS(=O)(=O)c1ccc(N=Nc2ccc(O)c3ncccc23)c(OC)c1", "Potency": "25.1 µM (active)"}, {"molecule": "C[C@H]1CCC[C@]2(C)C[C@H]3OC(=O)C(CN4CCCCCC4)[C@H]3C=C12", "note": "(stereo partly specified)", "Potency": "39.8 µM (active)"}, {"molecule": "NNc1nc2cccnc2n(CCNc2ncc(C(F)(F)F)cc2Cl)c1=O", "Potency": "inactive"}, {"molecule": "Cc1ccc(NS(=O)(=O)c2ccc(C(=O)N3CCN(c4ncccn4)CC3)cc2)cc1", "Potency": "inactive"}, {"molecule": "COc1ccc(CCN(C)C(=O)c2cc(=O)c3ccccc3o2)cc1OC", "Potency": "inactive"}, {"molecule": "N#Cc1cccc(NC(=O)CN2C(=O)NC(Cc3ccccc3)C2=O)c1", "note": "(stereo unspecified)", "Potency": "inactive"}, {"molecule": "CCCCn1c(=N)n(CC(=O)c2ccc(Br)s2)c2ccccc21", "Potency": "39.8 µM (active)"}, {"molecule": "O=S(=O)(c1ccc(F)cc1)N1CCc2ccccc2C1", "Potency": "inactive"}, {"molecule": "CN(C)CCN(Cc1cc2cc3c(cc2nc1O)OCO3)C(S)=NCC1CCCO1", "note": "(stereo unspecified)", "Potency": "inactive"}, {"molecule": "O=C(O)c1cccc(NC(=O)c2cc3cc(Br)cc(Br)c3oc2=O)c1", "Potency": "inactive"}, {"molecule": "C#CCOCCOCCOCCNc1nc(N2CCN(C(=O)CCCCCCCCCCNC(=O)[C@H](CCCCN)n3cc(C[C@@H](C)CC)nn3)CC2)nc(N2CCN(C(=O)CCCCCCCCCCNC(=O)[C@H](CCCN=C(N)N)n3cc(C[C@@H](C)CC)nn3)CC2)n1", "Potency": "20 µM (active)"}, {"molecule": "Cc1ccc(CN2C(=O)CC(c3ccc(Cl)cc3)c3c(C)nn(-c4nc(C)cc(C)n4)c32)cc1", "note": "(stereo unspecified)", "Potency": "39.8 µM (active)"}, {"molecule": "Cc1cccc(/N=c2\\oc3cc(O)ccc3cc2C(N)=O)c1", "Potency": "inactive"}, {"molecule": "COc1cc(CNC(C)c2ccccc2)cc(Br)c1OCc1ccc(F)cc1", "note": "(stereo unspecified)", "Potency": "39.8 µM (active)"}, {"molecule": "Cc1ccc(C(=O)C(C)[n+]2cccc(C(N)=O)c2)cc1", "note": "(stereo unspecified)", "Potency": "inactive"}, {"molecule": "O=C(CSc1ccccn1)N1CCN(c2ncc(C(F)(F)F)cc2Cl)CC1", "Potency": "inactive"}, {"molecule": "Cc1ccc2c(CN(C)Cc3ccccc3)cc(=O)oc2c1C", "Potency": "inactive"}, {"molecule": "CC(=O)/N=c1\\c(C#N)cc2c(=O)n3ccccc3nc2n1CCCOC(C)C", "Potency": "inactive"}, {"molecule": "COc1ccc(NC(=O)CN2CCN(c3ccccc3)CC2)cc1", "Potency": "inactive"}, {"molecule": "Cc1csc(N=C(S)Nc2cccc(Cl)c2)n1", "Potency": "25.1 µM (active)"}, {"molecule": "CCCCc1ccc(NC(=O)CSc2nc(=O)n(CCN(CC)CC)c3c2CCCC3)cc1", "Potency": "39.8 µM (active)"}, {"molecule": "COc1ccc(C2C3=C(CCCC3=O)N(CC(=O)O)C3=C2C(=O)CCC3)cc1", "Potency": "inactive"}, {"molecule": "OCCN(CCO)c1ccc(C(c2ccccc2Cl)c2ccc(N(CCO)CCO)cc2Cl)c(Cl)c1", "Potency": "39.8 µM (active)"}, {"molecule": "Cc1cc(N2CCN(C(=O)Oc3ccc([N+](=O)[O-])cc3)CC2)c2ccccc2n1", "Potency": "35.5 µM (active)"}, {"molecule": "Cn1c(=O)c(=O)n(C)c2cc(S(=O)(=O)CCC(=O)NCc3ccccc3)ccc21", "Potency": "inactive"}, {"molecule": "O=C(OCn1ncc(Cl)c(Cl)c1=O)c1cccc(C(F)(F)F)c1", "Potency": "39.8 µM (active)"}, {"molecule": "O=c1oc2ccc(Br)cc2cc1S(=O)(=O)c1ccc(F)cc1", "Potency": "inactive"}, {"molecule": "Cc1cccc(COC[C@H](CC(C)C)N2CCN(C(=O)c3ccc(C(F)(F)F)cc3)CCC2=O)c1", "Potency": "35.5 µM (active)"}, {"molecule": "O=C(N/N=C\\c1cc(Br)ccc1O)c1ccc(S(=O)(=O)N2CCCCC2)cc1", "Potency": "inactive"}, {"molecule": "Cc1cccc(NC(=O)CSc2cccc3cccnc23)c1", "Potency": "44.7 µM (active)"}, {"molecule": "Cc1cn(-c2cc(C(=O)Nc3ccc(C)c(NC(=O)C(=O)c4c[nH]c5ccccc45)c3)cc(C(F)(F)F)c2)cn1", "Potency": "20 µM (active)"}, {"molecule": "CCOC(=O)CNC(=O)Cn1cnc2c(cnn2-c2ccc(C)cc2)c1=O", "Potency": "inactive"}, {"molecule": "CCOC(=O)c1c2ccc(OCC(=O)NN)cc2n2ccccc12", "Potency": "inactive"}, {"molecule": "CN(/N=C/c1ccc(O)cc1O)c1nc(-c2ccccc2)cc(-c2ccccc2)n1", "Potency": "25.1 µM (active)"}, {"molecule": "CCC[C@@H](CNC)NC[C@H](Cc1ccccc1)NCCCCc1ccccc1", "Potency": "39.8 µM (active)"}, {"molecule": "CCN1C(=O)CC(C(C)C)N(C2CCCC2)c2nc(Nc3ccc(C(=O)NC4CCN(C)CC4)cc3OC)ncc21", "note": "(stereo unspecified)", "Potency": "22.4 µM (active)"}]}]}
